# Compound activity: PubChem, several laboratories
# Only some compounds are listed: those with a hit (about 4.3% of all), similar ones and a draw of the others.
# Wnt bcat act – activators of Wnt/beta-catenin signaling. AID 743398. 300,000 compounds, 1.2% hits. activation, % at 9.35 µM. Wnt/beta-catenin reporter cell assay, activator, plate reader; in the data active = activation above about 30%, passing the limit was not always enough; inconclusive = no clear call, values can overlap the other calls;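 note: 0% = neutral control wells and 100% = positive control wells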
# MITF act – activators of MITF-driven TRPM1 promoter activity in SK-MEL-5 cells. 300,000 compounds, 0.75% hits. activation, % at 12.5 µM. SK-MEL-5 TRPM1-promoter luciferase, 24 h; % of positive control, neutral wells = 0;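 active = mean activation of at least 80% with every replicate also reaching 80%; inconclusive = mean reaches 80% but some replicate falls short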;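 note: 0% = neutral control wells and 100% = parthenolide positive control wells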
# AF4-AF9 inh – MLL-AF4/AF9 protein interaction inhibition; P42568; AlphaScreen, biotin-AF4 peptide binding to FLAG-AF9; inhibition, % at 10 µM; 350,000 compounds, 0.47% hits; AID 651704;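 active = every replicate reaching a set inhibition limit, whatever the replicate mean, cut at about 25% in these data; inconclusive = mean inhibition reaches that limit but some replicates miss it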;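 note: 0% = plate neutral control median and 100% = total signal loss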
# Target sequence (P42568 whole entry, looked up): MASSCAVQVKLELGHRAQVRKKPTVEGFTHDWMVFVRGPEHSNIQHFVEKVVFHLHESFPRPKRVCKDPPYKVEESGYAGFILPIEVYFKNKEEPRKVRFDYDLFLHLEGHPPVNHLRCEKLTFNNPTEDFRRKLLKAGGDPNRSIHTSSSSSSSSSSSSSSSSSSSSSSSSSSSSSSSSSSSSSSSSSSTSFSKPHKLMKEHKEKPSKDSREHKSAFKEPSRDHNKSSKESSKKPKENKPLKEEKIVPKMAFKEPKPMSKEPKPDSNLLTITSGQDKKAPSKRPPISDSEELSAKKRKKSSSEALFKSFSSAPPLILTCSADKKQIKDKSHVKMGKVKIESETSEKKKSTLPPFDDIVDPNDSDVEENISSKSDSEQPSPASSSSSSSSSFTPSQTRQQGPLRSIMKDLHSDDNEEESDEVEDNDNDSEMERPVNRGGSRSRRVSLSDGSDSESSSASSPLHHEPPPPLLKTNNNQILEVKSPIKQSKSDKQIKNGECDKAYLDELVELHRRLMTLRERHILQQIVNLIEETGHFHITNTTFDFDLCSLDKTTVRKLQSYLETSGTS
# FGF22 binding – FGF22 (human) thermal shift binding; recombinant FGF22 thermal shift, SYPRO orange fluorescence; percent of sucrose octasulfate shift, DMSO zero; Q9HCT0; 340,000 compounds, 1.5% hits; activity (Tm shift, normalised), % at 9.99 µM; AID 651658;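 active = mean Tm shift, scaled 0 neutral to 100 positive control, at about 1.3% or above, every replicate too, limit read from the data; inconclusive = no clear call, values can overlap the other calls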
# SMARCA2 act – SMARCA2 function activation, primary screen | MG213 cells, MMTV-luciferase reporter, dexamethasone, overnight | activation, % at 9.1 µM | 370,000 compounds, 1% hits | AID 652017; in the data active = activation above about 7.8%;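 note: 0% = vehicle wells and 100% = reference activator wells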
# esBAF inh – inhibitors of esBAF chromatin remodeling in mouse ES cells | Bmi1-luciferase knock-in reporter, 24 h; 100% = twice the neutral-well signal | reporter increase, % at 12.5 µM | 350,000 compounds, 2% hits; in the data active = activation above about 40%; inconclusive = no clear call, values can overlap the other calls;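 note: 0% = median of the plate's neutral control wells and 100% = double that signal; a rise in the Bmi1 reporter signal indicates esBAF inhibition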
# Numbers without * were called inactive; ? = inconclusive; / = not tested or not shown.
SMILES,Wnt bcat act,MITF act,AF4-AF9 inh,FGF22 binding,SMARCA2 act,esBAF inh
CO[C@@H]1CN(C)C(=O)c2cc(NS(=O)(=O)c3ccccc3)ccc2OC[C@@H](C)NC[C@@H]1C,/,/,-2.4,-0.1,/,-1.2
C[C@H]1CN([C@@H](C)CO)C(=O)Cc2cc(NC(=O)Nc3ccc(F)cc3)ccc2O[C@@H]1CN(C)C(=O)Nc1ccc(F)cc1,/,/,-2.0,-0.6,/,-2.8
Cc1nnc(SCC2=C(C(=O)O)N3C(=O)C(NC(=O)Cn4ncc(Cl)c4C)C3SC2)s1 (stereo unspecified),-0.9,-1.1,0.0,43.0*,-0.4,/
CCOc1ccc(N/C=C/C(=O)c2ccc(OC)cc2)c([N+](=O)[O-])c1,5.9,98.2*,/,/,6.5,72.6*
c1ccc(OCc2nc(-c3ccncc3)no2)cc1,3.4,44.4,-8.1,-0.5,4.9,?
C=CCNc1nc(Cl)nc(Nc2ccc(OC)cc2OC)n1,0.0,0.1,-13.5,43.0*,-4.4,-9.6
COc1ccc(-c2cc3ccccc3[nH]2)cc1,54.1*,?,18.6,-0.3,3.2,39.4
CC1CCN(c2ccc(C(=O)O)cc2NS(=O)(=O)c2ccc(Cl)s2)CC1,/,/,/,/,-5.0,/
CC1SC(=NC(=O)c2ccncc2)NC1=O (stereo unspecified),0.4,-5.2,-2.6,44.5*,0.3,/
Cc1ccc(-c2csc(Nc3ccccn3)n2)cc1,1.7,-9.7,1.9,0.0,1.0,-58.6
CC(C(=O)O)n1ncc2ccccc2c1=O (stereo unspecified),0.7,-0.2,?,0.1,-5.3,/
Cc1cccc(NC(=O)CN2C(=O)N/C(=C/c3ccc(-c4cccc(C(=O)O)c4C)o3)C2=O)c1,-0.3,-5.4,-1.9,43.3*,5.4,2.0
CCc1ccc(NC(=O)C2CCCN2C(=O)NC2CCCCC2)cc1 (stereo unspecified),1.0,-9.2,2.6,0.0,0.5,-1.8
CN(C)c1ccc(-c2csc(C(C)(O)c3cccc(F)c3)n2)cc1 (stereo unspecified),-4.7,/,4.4,-0.6,-3.2,45.1*
S=C(Nc1ccccc1)c1nc2ccccc2s1,56.4*,30.8,-4.1,0.0,5.7,/
Cc1cc2ncn(C(=O)N3CCCCC3)c2cc1C,0.3,31.4,2.7,0.0,-0.5,24.3
COc1cccc(C2=NN(C(=O)c3ccc(C)o3)C(O)(C(F)(F)F)C2)c1 (stereo unspecified),1.5,7.2,2.7,43.0*,-3.4,/
CCN(C(=O)COC(=O)c1cc(-c2ccc(C)o2)nc2ccccc12)C1CCS(=O)(=O)C1 (stereo unspecified),2.0,8.2,-3.9,0.1,-1.0,/
O=C(Nc1ccc(Cl)cc1)c1ccc2snnc2c1,-2.1,54.2,0.4,0.4,3.1,56.7*
C[C@H]1CN([C@@H](C)CO)C(=O)Cc2cc(NC(=O)Nc3cccc4ccccc34)ccc2O[C@@H]1CN(C)S(=O)(=O)c1ccc(Cl)cc1,/,/,-1.1,0.2,/,7.2
Nc1ccccc1-c1ccc(Cl)cc1,6.4,22.2,-2.3,0.0,0.2,8.7
Cc1noc2ncnc(Oc3ccc(Cl)cc3Cl)c12,0.2,10.6,-1.3,43.6*,-1.4,/
O=C(C[C@H]1CC[C@H](NS(=O)(=O)c2ccccc2)[C@@H](CO)O1)N1CCN(c2ccccc2)CC1,/,/,-14.7,/,/,/
Cc1noc(C)c1NC(=O)N(C)C[C@@H]1Oc2ccc(NC(=O)NC(C)C)cc2CC(=O)N([C@@H](C)CO)C[C@H]1C,/,/,-9.2,-0.3,/,0.3
CCc1c(C)nc(SCC(=O)N2CCN(c3ccccc3OC)CC2)[nH]c1=O,-0.8,6.9,-4.1,0.7,4.5,/
SMILES,Wnt bcat act,MITF act,AF4-AF9 inh,FGF22 binding,SMARCA2 act,esBAF inh
CNC[C@H]1OCCCC[C@@H](C)Oc2ccc(NC(=O)Nc3cccc4ccccc34)cc2C(=O)N([C@@H](C)CO)C[C@H]1C,/,/,10.1,-0.1,/,-6.8
COc1ccc(OC)c(NC(=O)CN2C(=O)COc3ccc(S(=O)(=O)N4CCCC4)cc32)c1,-0.4,2.0,34.7*,-0.3,-2.2,-5.2
Cc1ccc(CN(C)C[C@@H]2OCc3cn(nn3)CCCC(=O)N([C@@H](C)CO)C[C@@H]2C)cc1,/,/,-0.9,0.0,/,0.9
C[C@@H]1CN([C@@H](C)CO)S(=O)(=O)c2ccc(C#Cc3ccncc3)cc2O[C@H]1CN(C)C,/,/,-7.0,/,/,-6.8
CC(C)NC(=O)Nc1ccc2c(c1)C(=O)N([C@H](C)CO)C[C@H](C)[C@H](CN(C)C(=O)NC(C)C)O2,/,/,-0.7,0.2,/,-3.4
Cc1cc(C)c(C(=O)Nc2cccc(F)c2)c(Cl)n1,0.4,4.7,-1.4,43.0*,-2.2,/
C[C@@H]1CN([C@@H](C)CO)C(=O)CCCn2nncc2CO[C@H]1CN(C)C(=O)Nc1ccc(C(C)(C)C)cc1,/,/,0.4,-0.2,/,0.1
O=C(N/N=C/c1ccccc1)c1ccco1,13.9,/,2.0,0.3,2.1,30.0
O=C(Nc1ccccc1C(=O)NC(Cc1ccc(O)cc1)C(=O)O)c1ccccc1 (stereo unspecified),0.3,-1.7,-2.1,43.8*,-2.8,-8.7
COc1ccc(N2C(=O)CC(Sc3nc4ccccc4s3)C2=O)cc1 (stereo unspecified),-1.3,-5.4,-19.3,0.1,-5.2,-7.4
O=C(c1ccncc1)N1C[C@H]2[C@@H](c3ccccc31)[C@@H](CO)N2C(=O)CN1CCOCC1,/,/,0.4,-1.2,/,-2.9
CCN(Cc1ccccc1)c1ccc(/C=C(\C#N)c2ccccn2)cc1,96.2*,121.2*,/,/,0.3,77.2*
C/C(=N/NC(=O)c1ccoc1C)C12CC3CC(CC(C3)C1)C2,/,-6.5,/,/,6.7,56.6*
Cc1ccc2nc(-c3cccc(Br)c3)c(CC3CCCCC3)n2c1,23.7,/,-2.8,0.0,-0.1,45.9*
NC(=NCc1ccco1)NC(=O)c1ccc(Cl)cc1,2.7,91.9*,11.2,-0.2,0.1,49.0*
COc1cc(/C=C/C(=O)OCC(=O)N2CCCC2)ccc1OCC#N,0.9,-4.7,31.2*,-0.2,-2.1,-0.4
CCN(CC)c1cc(C)c(C#N)c2nc3ccccc3n12,36.4*,-2.5,-0.6,0.1,-1.7,-4.6
Cc1ccc(NC(=O)c2cc(-c3ccco3)on2)cc1,/,89.6*,/,/,-0.6,/
Cc1ccc(Cc2c(-c3cccc(Cl)c3)nc3ccc(Br)cn23)cc1,39.8*,/,-4.2,0.2,1.8,?
O=C(Nc1ccc(S(=O)(=O)Nc2ccccn2)cc1)c1cccc(Cl)c1,-3.6,/,0.7,-0.1,0.4,5.9
CN1c2ccsc2/C(=N/Nc2ccccc2)CS1(=O)=O,6.2,-6.3,8.4,0.4,-0.9,57.8*
